High-throughput results as filed in PubChem BioAssay.
Most compounds without a hit are left out; they make up all but 12% or so of the library.
USP30 inh – blocks human USP30 ubiquitin-rhodamine cleavage. AID 1645860. inhibition, % at 25 µM. actives 5.3% (n = 47,000). Q70CQ3. purified USP30, Ub-rhodamine cleavage fluorescence
USP28 inh – inhibitors of human USP28 deubiquitinase; Q96RU2; purified USP28, Ub-rhodamine cleavage fluorescence, 30 min; inhibition, % at 25 µM; actives 3% (n = 47,000); AID 1645857
USP17 block – human USP17-like deubiquitinase inhibition; actives 6.5% (n = 47,000); inhibition, % at 50 µM; A8MUK1; AID 1645855; purified USP17, Ub-rhodamine cleavage fluorescence, 3 h
OTUD3 block – blocks human OTUD3 ubiquitin-rhodamine cleavage; purified OTUD3, Ub-rhodamine fluorescence, 2 h; AID 1645858; actives 0.7% (n = 47,000); inhibition, % at 25 µM; Q5T2D3
Target sequence (Q5T2D3 whole entry, looked up): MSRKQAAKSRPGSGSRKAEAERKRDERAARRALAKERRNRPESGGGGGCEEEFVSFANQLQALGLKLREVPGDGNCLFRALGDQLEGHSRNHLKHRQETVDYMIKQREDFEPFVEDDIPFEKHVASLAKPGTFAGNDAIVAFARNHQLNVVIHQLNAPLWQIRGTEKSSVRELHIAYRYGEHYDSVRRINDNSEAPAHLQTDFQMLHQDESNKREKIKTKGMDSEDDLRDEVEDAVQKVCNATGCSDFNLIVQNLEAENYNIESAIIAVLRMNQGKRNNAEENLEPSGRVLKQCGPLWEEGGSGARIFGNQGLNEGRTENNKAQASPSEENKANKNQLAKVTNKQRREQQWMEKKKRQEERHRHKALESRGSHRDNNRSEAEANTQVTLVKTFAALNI
* hit, by the source's call. Cut-off read from the data, not from the text of the source: active = inhibition above about 30%; inactive = the rest.

What do the screens show for `Cc1ccc(NC(=O)c2ccc(N3CCCCC3)nn2)cc1F`?
USP30 inh: inactive; USP28 inh: 0; USP17 block: 3; OTUD3 block: -6

Results for Cc1cccc(C(=O)N2CCc3cc(-c4nc(NC(=O)CN5CCc6ccccc6C5)sc4C)ccc32)c1 ?
USP30 inh: 12; USP28 inh: 20; USP17 block: 66*; OTUD3 block: 11

What do the screens show for `Cc1cc(C)cc(NC(=O)Cc2nnc3ccc(-c4nc(C)no4)cn23)c1`?
USP30 inh: -22; USP28 inh: -4; USP17 block: 0; OTUD3 block: 0

What do the screens show for `COc1ccc(OCC(=O)NCc2ccc(-c3ncncc3-c3cc(C)no3)cc2)cc1`?
USP30 inh: 13; USP28 inh: 5; USP17 block: 9; OTUD3 block: 2

Results for O=C(c1cc(C2CC2)[nH]n1)N1CCC(Cc2ccccc2)CC1 ?
USP30 inh: 32*; USP28 inh: 21; USP17 block: 3; OTUD3 block: 7

Results for CC1CCN(CCNS(=O)(=O)c2ccc3c(c2)NC(=O)CCS3)CC1 ?
USP30 inh: 22; USP28 inh: 14; USP17 block: 6; OTUD3 block: 9

Results for Cc1ccccc1NC(=O)CNc1nc(Nc2ccccc2)nc(Nc2ccccc2)n1 ?
USP30 inh: -3; USP28 inh: -4; USP17 block: 65*; OTUD3 block: -2

How did Cc1noc(C)c1CCn1ccc2ccn(Cc3cccnc3)c2c1=O do in these assays?
USP30 inh: 4; USP28 inh: 9; USP17 block: 5; OTUD3 block: 13

What do the screens show for `c1ccc(CN(Cc2ccccc2)c2c3c(nc4ncnn24)CCC3)cc1`?
USP30 inh: 39*; USP28 inh: 23; USP17 block: 13; OTUD3 block: 11

How did N#Cc1cn(CC(=O)N2CCc3ccccc32)c2ccccc12 do in these assays?
USP30 inh: 53*; USP28 inh: 52*; USP17 block: -18; OTUD3 block: 2

Results for O=C(Nc1ccc(S(=O)(=O)N2CCOCC2)cc1)c1oc(=O)c2ccccc2c1-c1ccccc1 ?
USP30 inh: 34*; USP28 inh: 0; USP17 block: 37*; OTUD3 block: -1

How did Cc1cc(C)n2ncc(C(=O)NCCc3ccc(Cl)cc3)c2n1 do in these assays?
USP30 inh: -12; USP28 inh: 30*; USP17 block: -5; OTUD3 block: -6

How did COc1ccc(-c2nc3cnccn3c2Nc2ccc3c(c2)OCCO3)c(OC)c1O do in these assays?
USP30 inh: -11; USP28 inh: -1; USP17 block: 6; OTUD3 block: 0

Results for N#Cc1ccccc1Cn1c(=O)n(CCC(=O)N2CC=C(c3ccccc3)CC2)c(=O)c2ccccc21 ?
USP30 inh: 25; USP28 inh: 14; USP17 block: 0; OTUD3 block: 2

What do the screens show for `COc1cccc(NC(=O)CSc2nnc(-c3cc4cccc(OC)c4o3)n2C)c1`?
USP30 inh: 50*; USP28 inh: 7; USP17 block: 60*; OTUD3 block: 11

What do the screens show for `CCOC(=O)Cc1cc(=O)n2[nH]c(C)c(-c3ccc(Cl)cc3)c2n1`?
USP30 inh: 8; USP28 inh: 1; USP17 block: -8; OTUD3 block: 1

How did N#Cc1cccc(C(=O)Nc2ccc([C@H]3OCC(=O)N[C@@H]3CO)cc2)c1 do in these assays?
USP30 inh: 37*; USP28 inh: 5; USP17 block: 39*; OTUD3 block: 9

Results for Cc1cc(Cl)ccc1NC(=O)c1cc(-c2ccncc2)n[nH]1 ?
USP30 inh: 90*; USP28 inh: 72*; USP17 block: 65*; OTUD3 block: 28

Results for CCCCCn1c(=O)c2sccc2n2c(CCC(=O)NC3CCCCCC3)nnc12 ?
USP30 inh: 27; USP28 inh: 13; USP17 block: 35*; OTUD3 block: 10

Results for O=C(Nc1cccc(-c2ccc(N3CCOCC3)nn2)c1)c1ccccc1Br ?
USP30 inh: 39*; USP28 inh: 7; USP17 block: 41*; OTUD3 block: 12

Results for COc1ccccc1NC(=O)CSc1nnc(-c2ccccn2)n1-c1cc(C)cc(C)c1 ?
USP30 inh: -17; USP28 inh: -3; USP17 block: 34*; OTUD3 block: -13

Results for COc1ccc(NC(=O)c2ccc3ccnc(N4CCN(c5ccc(OC)cc5)CC4)c3c2)cc1 ?
USP30 inh: -16; USP28 inh: -8; USP17 block: 47*; OTUD3 block: -8

What do the screens show for `Cc1ccc(S(=O)(=O)N(CC(O)Cn2c3ccccc3c3ccccc32)c2ccc(F)cc2)cc1` (centres undefined)?
USP30 inh: 19; USP28 inh: 6; USP17 block: -3; OTUD3 block: 1

How did O=C(Nc1ccccc1Oc1ccccc1)C(c1ccccc1)c1ccccc1 do in these assays?
USP30 inh: 37*; USP28 inh: 22; USP17 block: 23; OTUD3 block: 19

Results for COCCn1c(SCC(=O)c2ccc(F)cc2)nc2ccccc21 ?
USP30 inh: 10; USP28 inh: 1; USP17 block: 36*; OTUD3 block: 23

Results for Cc1cccc(NC(=O)CCCc2nnc3c(=O)n(-c4cccc(F)c4)ccn23)c1 ?
USP30 inh: -7; USP28 inh: -9; USP17 block: -37; OTUD3 block: -4

What do the screens show for `Cc1ccc(S(=O)(=O)Nc2ccccc2C(=O)Nc2nc3ccc(Br)cc3s2)cc1`?
USP30 inh: 75*; USP28 inh: 77*; USP17 block: 97*; OTUD3 block: 84*

Results for Cc1occc1C(=O)N1CC[C@@H]2CN(Cc3ccncc3)CCO[C@@H]2C1 ?
USP17 block: -20; OTUD3 block: 1

How did COc1ccc(CCNC(=O)c2ccc(N3C(=O)C(C)CS3(=O)=O)cc2)cc1 (centres undefined) do in these assays?
USP30 inh: 6; USP28 inh: 17; USP17 block: 8; OTUD3 block: 4

How did Cc1ccc(NC(=O)C2CCC(CNS(=O)(=O)c3ccc4c(c3)C(C)(C)C(=O)N4C)CC2)cc1C (centres undefined) do in these assays?
USP30 inh: -36; USP28 inh: 13; USP17 block: -9; OTUD3 block: -15

How did CC(=O)c1cccc(NC(=O)c2cnc(N3CCCCC3)nc2C)c1 do in these assays?
USP30 inh: 0; USP28 inh: 26; USP17 block: 4; OTUD3 block: 1

What do the screens show for `CCOc1ccc(Nc2cc(C(=O)NCc3ccc(C)cc3)c3ccccc3n2)cc1`?
USP17 block: 53*; OTUD3 block: 1

How did COc1cc(C(=O)OCC(=O)N2CCC(Cc3ccccc3)CC2)c([N+](=O)[O-])cc1OC do in these assays?
USP30 inh: 44*; USP28 inh: 21; USP17 block: -4; OTUD3 block: 18
